Assay outcomes as filed in PubChem BioAssay.
Lassa entry inh: blocks Lassa virus binding to or entry into cells; Lassa virus pseudotype entry inhibition, cell reporter; Potency, µM (top dose mostly 37.9 µM), without a hit: at the top dose activity change, negative = inhibition, actives largely listed as inhibitors; 1.2% of 300,000 active; AID 540256; calls by dose curve; tested in HEK293 cells; further: potency means the concentration at half of the fitted maximal effect; nearly all actives have a fitted effect of over 50% in size
HCMV inh: blocks human cytomegalovirus replication; HFF cells, HCMV-luciferase reporter, 72 h; stronger effect = lower value; activity change, negative = inhibition, % at 57.5 µM; 4.5% of 410,000 active; AID 1259415; in the data active means activity change below about -60%; inconclusive means no clear call, values can overlap the other calls; inactive means above about -39%
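Two compound doses tested in HFFs infected with HCMV-luciferase, MOI 1 PFU/cell, 72 h at 37C. Lysate luminescence read with OneGlo; data normalized against buffer-only and 10uM Salinomycin inhibitor controls.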
Pf growth 48h: inhibits P. falciparum growth in the first generation, 48 h. P. falciparum luciferase growth in erythrocytes, 48 h. Potency, µM (top dose mostly 28.7 µM), for the others: top-dose activity change, negative = inhibition, usual class: inhibitors. 5.9% of 310,000 active; further: potency means the concentration at half of the fitted maximal effect
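Here the parasites carry a stable luciferase gene and grow inside erythrocytes in Albumax-based RPMI medium with compound for one erythrocytic cycle. Activity is scored as loss of luminescent signal.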
HCV inhibitor: inhibitors of hepatitis C virus infection; Huh7.5.1 HCVcc-Cre infection, luciferase reporter, 44 h; Potency, µM (highest dose often 41.8 µM), without a hit: at the highest dose activity change, negative = inhibition, usual class: inhibitors; 3.4% of 340,000 active; AID 651820; further: potency means the concentration at half of the fitted maximal effect
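Infectious HCVcc-Cre (~0.5 moi) was added to cells just after compound, with cells seeded 4 h earlier at 1,000 per well. Luciferase activity after 44 h culture reported infection; substrate was incubated 15 min at room temperature before reading.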
Pf growth 96h: P. falciparum growth inhibition at 96 hours; 6.9% of 320,000 active; AID 504834; P. falciparum luciferase reporter growth, 96 h; Potency, µM (top dose mostly 28.7 µM), for inactives: at the top dose activity change, negative = inhibition, most hits filed as inhibitors; further: potency means the concentration at half of the fitted maximal effect
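Compounds incubated with erythrocytes infected by luciferase-expressing P. falciparum (2% hematocrit, 0.05% parasitemia final) for 96 hours, 37 C in 5% CO2. Growth inhibition scored as decreased luciferase luminescence.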
MARV entry inh: blocks Marburg virus binding to or entry into cells. Marburg virus pseudotyped entry inhibition, cell reporter. Potency, µM (series often up to 37.8 µM), inactives show at the top dose activity change, negative = inhibition, most hits filed as inhibitors. 1.8% of 300,000 active; calls by dose curve; tested in HEK293 cells; further: potency means the concentration at half of the fitted maximal effect
* marks the source's active call; other numbers are inactive results; ? = inconclusive; · = no result shown; [ ] = dose if it differs, or a comment. A selection: hits, their analogues and other compounds. The true share with any hit is near 14%. Unless noted, the call rests on the fitted dose curve; in most records, active means well fitted inhibition curve with a large enough effect; inconclusive means small, poorly fitted or top-dose-only effect, or another doubt; inactive means no such curve, though single readings can be large or run the other way. On the % scale 0 is the no-effect control and ±100 the full control effect.

SMILES	Lassa entry inh	HCMV inh	Pf growth 48h	HCV inhibitor	Pf growth 96h	MARV entry inh
O=C(Nc1cc(Cl)cc(Cl)c1)c1ccc(F)c(S(=O)(=O)NC2CCCCC2)c1	-3%[46.1 µM]	-21	·	·	·	·
CCCCc1cc2c(cn1)=C(OC(=O)c1cccs1)C(C)(OC(=O)CC)C(=O)C=2 (stereo unspecified)	·	·	·	·	·	28%[14.2 µM]
CCCCCC(=O)NNC(=O)c1c(O)c2ccccc2n(CC)c1=O	?	?	?	-24%	10µM*	4%[46.1 µM]
COc1ccc(NC(=O)c2cccc(Oc3ccccc3)c2)cn1	?	?	-8%	?	-12%	7.9µM*
CC(C)(C)CC(=O)O/N=C(\N)c1ccccn1	?	-23	113%	8%	13µM*	?
C/C(=N\Nc1nccnc1Cl)c1ccc(F)cc1	5%	6	0%	15%	-12%	?
COc1cc(C(=O)c2nccc3cc(OC)c(OC)cc23)c([N+](=O)[O-])cc1OC	8%	-3	?	?	?	-14%[46.1 µM]
O=C(N/N=C/c1ccccc1O)NC12CC3CC(CC(C3)C1)C2	?	-30	1.2µM*	-19%	2.6µM*	?
COc1ccc2sc(-c3ccc(N(C)C)cc3)c(C#CC(C)(C)O)c2c1	·	20	?	3.2µM*	?	·
O=C(NCCc1ccccc1)c1cc(-c2ccc(Cl)cc2)on1	1%[46.1 µM]	7	·	·	·	-3%[46.1 µM]
CN(C)c1nc(NCc2ccccc2)nc(N/N=C/c2ccc3c(c2)OCO3)n1	7%	?	12µM*	?	?	-17%
COC(=O)c1[nH]c2ccccc2c1NC(=O)CN1CCN(C/C=C/c2ccccc2)CC1	?	-61*	·	11µM*	86%	18µM*
CCOc1ccc(OCC)c(NC(=O)C2CCCN(C(=O)c3ccc(Cl)cc3)C2)c1 (stereo unspecified)	-2%	-14	?	?	9.3µM*	?
O=C(OCc1ccccc1)N1CCC2CC1c1ccc(/C=C/CCCCl)cc12 (stereo unspecified)	·	44	·	·	·	·
COc1ccccc1CCNC(=O)C(=O)NCC(c1cccs1)S(=O)(=O)c1cccs1 (stereo unspecified)	-37%[46.1 µM]	-22	·	·	·	·
COc1cc(/C=N/NC(=O)CCc2ccccc2)ccc1O	2.8µM*	32	3%	1%	92%	?
COCCn1c(SCC(=O)NC2CC2)nnc1-c1ccco1	15%[46.1 µM]	84	6%	7%	24%	-11%[46.1 µM]
Cc1ccccc1Cn1c2ccccc2c2cnn(CC(=O)NCCc3ccccc3)c(=O)c21	18%[46.1 µM]	-96*	·	·	·	?
Cc1c(C(c2ccc(C(=O)O)cc2)c2c(C)n(C)n(-c3ccccc3)c2=O)c(=O)n(-c2ccccc2)n1C	?	9	·	3.5µM*	15%	-13%
Cc1cc(/C=N\NC(=O)c2cccs2)c(C)n1-c1ccc2ncccc2c1	10µM*	38	54%	?	46%	?
Cc1ccc(N2CC(C)Cn3c2nc2c3c(=O)n(CC(=O)OCc3ccccc3)c(=O)n2C)cc1C (stereo unspecified)	?	33	?	16%	10µM*	-5%
CCOc1ccc(CCNC(=O)c2cc3c(=O)oc4ccc(C)cc4c3s2)cc1OCC	9%[46.1 µM]	13	·	·	·	13%[46.1 µM]
O=C(CSc1oc(-c2ccccc2)nc1S(=O)(=O)c1ccc(F)cc1)NCC1CCCO1 (stereo unspecified)	0%	0	-18%	-2%	3%	?
CN(C)CCNC(=O)C(=O)c1c(-c2ccccc2)cc2ccccn12	3%	-40	-3%	4%	-4%	-5%[46.1 µM]
Cc1ccnc(NC(=O)CSc2ccc3c(c2)OCCO3)c1	1%	16	87%	?	110%	0%
CCOC(=O)c1c(NC(=O)COc2ncnc3ccccc23)sc(C(C)=O)c1C	-11%	14	-20%	7.1µM*	?	-31%
CCOC(=O)c1c(C)oc2nc(C)nc(NCc3ccccc3OC)c12	-25%[46.1 µM]	-7	·	·	·	·
O=C(CN(CCc1ccccc1)S(=O)(=O)c1ccccc1)NCc1ccc(Cl)cc1	?	9	·	·	·	·
O=C(c1ccco1)N1CCN(C(=O)c2ccc(-c3ccccc3Cl)o2)CC1	·	0	?	22µM*	-17%	·
COc1ccc(N2C(=O)C(CC(=O)Nc3ccc(F)cc3)N(CCC3=CCCCC3)C2=O)cc1 (stereo unspecified)	-20%[46.1 µM]	-16	·	·	·	-22%[46.1 µM]
